Screening results (PubChem)
This is a sample that favours compounds with a hit; in the whole collection about 9.4% have one here.
AMA1-RON2 inh: inhibitors of Plasmodium falciparum AMA1-RON2 interaction | AID 720542 | Potency, µM (highest dose often 58.2 µM), for inactives: at the highest dose activity change, negative = inhibition, hits mostly inhibitors | AlphaScreen AMA1-biotinylated RON2 peptide binding | 360,000 tested, 0.2% active;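 also: 0% = vehicle wells and -100% = peptide control; nearly all actives have a fitted effect of over 45% in size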
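AMA1 (3D7) with his tag at 25 nM final met compounds first, then biotinylated RON2 peptide at 25 nM; detection used donor plus acceptor beads, 10 µg/mL apiece, read by AlphaScreen after 30 min at room temperature.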
Pf growth 96h: P. falciparum growth inhibition at 96 hours | P. falciparum luciferase reporter growth, 96 h | Potency, µM (titrated, usually from 28.7 µM), inactives show at the highest dose activity change, negative = inhibition, actives largely listed as inhibitors | 320,000 tested, 6.9% active | AID 504834; also: % is scaled to controls: 0 for no effect and ±100 for the full control effect
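Plates of compound plus infected erythrocytes (2% hematocrit, 0.05% parasitemia final) incubate 96 hours, 37 C, 5% CO2. Detection reagent added; reduced luminescence from the parasites' luciferase reporter flags inhibition.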
SARS PLP yeast: SARS-CoV PLP inhibition in yeast | S. cerevisiae expressing SARS-CoV PLpro, growth rescue | Potency, µM (doses to about 32.9 µM), for inactives: top-dose activity, positive = growth rescue, hits mostly activators | 330,000 tested, 0.19% active; calls by dose curve; also: 0% is about no effect; nearly all actives have a fitted effect of over 55% in size
Pf growth 48h: inhibits P. falciparum growth in the first generation, 48 h. 310,000 tested, 5.9% active. AID 504832. P. falciparum luciferase growth in erythrocytes, 48 h. Potency, µM (top dose mostly 28.7 µM), inactives show at the top dose activity change, negative = inhibition, actives largely listed as inhibitors; also: % is scaled to controls: 0 for no effect and ±100 for the full control effect
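A one-generation exposure of luciferase-tagged malaria parasites in RPMI 1640/Albumax erythrocyte culture, 37 C and 5% CO2. Inhibition is inferred from decreased luminescence after adding detection reagent.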
* marks the source's active call; other numbers are inactive results; u = inconclusive; x = no result shown; [ ] = dose if it differs, or a comment. Unless noted, calls follow the shape of the dose curve; as a rule, active = well fitted curve in the direction sought with a large enough effect; inconclusive = small, poorly fitted or top-dose-only effect, or another doubt; inactive = no such curve, though single readings can be large; an effect the other way counts as inactive or inconclusive. Potency is read from the fitted curve at half-maximal effect.

SMILES	AMA1-RON2 inh	Pf growth 96h	SARS PLP yeast	Pf growth 48h
O=C(Nc1nc(-c2cc(F)ccc2F)cs1)C1=COCCO1	9%	69%	0%	48%
Cc1nc(-c2ccccn2)nc(SCC(=O)c2ccccc2)c1Cl	36%	5.2µM*	-7%	15µM*
Cc1cccnc1NC(=O)/C=C/c1ccc2c(c1)OCO2	8%	10µM*	6%	239%
COCCNc1nc2c(c(=O)n(Cc3ccc(OC)cc3)c(=O)n2C)n1C	-4%	29%	1%	-24%
O=C(CN(C(=O)c1csnn1)c1ccc(F)cc1)NCc1ccc2c(c1)OCO2	-1%	31%	0%	19%
Cc1cccc(NC(=S)N/N=C2/CCCCc3ccccc32)c1	-18%	u	-47%	u
Cc1csc(NC(=O)C(Cc2ccccc2)n2cccc2)n1 (stereo not drawn)	-25%	u	-15%	u
NC(Cc1ccccc1Cl)c1nn[nH]n1 (stereo not drawn)	85%	x	x	x
O=C(c1ccccc1)N1CCC(c2nc(-c3ccc(S(=O)(=O)NCC4CCCO4)cc3)no2)CC1 (stereo not drawn)	12%	x	9%	-20%
CCOc1cccc(=O)c2c(C)n(Cc3ccco3)c(C)c12	13%	u	0%	9.3µM*
Cc1cc(=O)[nH]c(SCC(=O)c2ccc(F)c(C)c2)n1	1%	0.26µM*	-2%	u
CCOC(=O)C1(Cc2ccc(OC)cc2)CCN(C(=O)Cn2cnnn2)CC1	15%	1.9µM*	2%	2%
CC1CCN(C(=O)CCCNC(=O)Cn2cnc3sc4c(c3c2=O)CCCC4)CC1	29%	10%	2%	x
CCC(=O)NC(NC(=O)CC)C(Cl)Cl	11%	197%	1%	5%
CCN(CC)CC(=O)N1CCCC(N2CCN(c3cccc(C(F)(F)F)c3)CC2)C1 (stereo not drawn)	0%	9.3µM*	1%	2%
Cc1ccc(CN2CCN(C(=O)C3CCC3)CC2)cc1	3%	u	15%	u
O=C(COc1ccc(S(=O)(=O)NC2CCCCC2)cc1)NCc1ccccn1	35%	4.1µM*	-1%	1%
COC(=O)c1cccc(NC(=O)CC2NCCNC2=O)c1 (stereo not drawn)	16%	11%	0%	34%
N#CC(C#N)=C(N)CSc1cccc[n+]1[O-]	-2%	12µM*	5%	5.2µM*
CN(CC(=O)Nc1cccc(F)c1)C(=O)c1cn(-c2ccccc2)nc1-c1ccc(Cl)cc1	-7%	u	-17%	15µM*
CC(C)N(CCc1ccncc1)C(=S)Nc1ccc(F)c(Cl)c1	-2%	u	-8%	11%
CC(C)=CC(=O)O[C@H]1[C@@H]2[C@H](C)C(=O)O[C@@H]2C[C@@H](C)[C@@H]2[C@@H](O)CC(=O)[C@]21C	-22%	24%	-2%	34%
NC(=O)C1CCN(c2nc(C3CC3)nc3c2nnn3Cc2ccccc2Cl)CC1	-2%	-8%[5.75 µM]	19%	u
Cc1ccc2[nH]c3c(=O)n(CCN4CCOCC4)cnc3c2c1	0%	57%	2%	68%
CCOc1ncccc1C(=O)Nc1cc(S(=O)(=O)N2CCCCC2)ccc1C	1%	9.3µM*	3%	12µM*
SMILES	AMA1-RON2 inh	Pf growth 96h	SARS PLP yeast	Pf growth 48h
O=C(Nc1cc(Br)ccc1O)c1cnn2c(C(F)F)cc(C3CC3)nc12	0%	-23%	-6%	4.1µM*
Cc1c(N=NC2=C(O)CC(C)(C)CC2=O)c(=O)n(-c2ccccc2)n1C	128%	2.1µM*	0%	-21%
Cc1ccc2oc(=O)c3cc(C(=O)NCc4ccco4)sc3c2c1	-3%	9.3µM*	-4%	x
COc1ccc(C(=O)COC(=O)CCn2nnc(-c3cccc(O)c3OC)n2)cc1	2%	12µM*	0%	-7%
COc1ccc(NC(=S)NC2CC3CCC(C2)N3Cc2ccco2)cc1 (stereo not drawn)	0%	-3%	2%	5%
O=c1cc(-c2cccc(F)c2)[nH]c2ccccc12	12%	u	2%	u
COc1ccc(OC)c(C2=NOC(C(=O)N3CCCc4ccccc43)C2)c1 (stereo not drawn)	2%	x	4%	5%
COCC(=O)N1CCCC(C)(C(=O)Nc2cccc(Oc3ccccc3)c2)C1 (stereo not drawn)	2%	x	x	x
CCOC(=O)c1c(NC(=O)COC(=O)c2ccc(C)s2)sc2c1CC(C)(C)NC2(C)C	-15%	4%	0%	-6%
CCN(C(=O)COC(=O)c1cccn1C)C1CCS(=O)(=O)C1 (stereo not drawn)	-4%	29%	-3%	0%
COc1ccc(-c2cn(CCc3c[nH]c4ccccc34)nn2)cc1	26%	9.3µM*	3%	12%
O=C(CCC(=O)OCC(=O)c1ccc([N+](=O)[O-])cc1)Nc1ccccc1Cl	1%	13µM*	u	u
O=C(Nc1ccc(-c2nc3c(ccc4ccccc43)o2)cc1)c1ccco1	-14%	1.9µM*	-11%	x
CCN(CC)C1CCN(Cc2cn[nH]c2-c2ccc(OC)c(F)c2)C1 (stereo not drawn)	0%	2.1µM*	1%	12%
CC(=O)c1ccccc1NC(=O)COc1ccc(N(C)S(=O)(=O)c2ccc(C)c(C)c2)cc1	4%	12µM*	-14%	10µM*
COc1cc(/C=C/c2cccc[n+]2C)ccc1OCC(=O)Nc1cccc(Cl)c1	-10%	-8%	-2%	0.93µM*
COc1cc(C(=O)NCc2cccs2)ccc1OCc1c(C)noc1C	-8%	x	3%	x
O=C(CN1C(=O)/C(=C\c2ccccc2Br)Oc2ccccc21)NCCCN1CCOCC1	-1%	2.3µM*	29%	-4%
C[C@@H]1CN([C@H](C)CO)C(=O)CCCn2cc(nn2)CO[C@H]1CN(C)C(=O)c1cc(-c2ccccc2)on1	6%	x	x	x
CCCC1=[N+](CC(=O)c2ccc(Br)cc2)CCn2cccc21	-6%	u	-2%	12µM*
CCCC(c1nnnn1Cc1cccs1)N1CCN(c2nc3ccccc3s2)CC1 (stereo not drawn)	-4%	-8%	4%	x
COc1ccc(OC)c(CCNC(=O)CC2Oc3ccc(C)cc3NC2=O)c1 (stereo not drawn)	14%	10µM*	-3%	x
CCOC(=O)CN(C(=O)COc1nc(-c2ccccc2)cc(C)c1C#N)c1cccc(OC)c1	-8%	12µM*	2%	7.4µM*
Cc1cccc(CN2CCC(N3CC(C)OC(C)C3)CC2)c1 (stereo not drawn)	13%	12µM*	-2%	-7%
COc1ccc(-c2c(C)nn3c(N4CCCCCC4)cc(C)nc23)cc1OC	0%	-18%	-2%	1%[0.00184 µM]
N#CC1=C(N)NC(SCC(=O)c2ccc(Cl)cc2)=C(C#N)C12CCCC2	5%	x	-7%	u
